Test results published in PubChem BioAssay.
“And” between values parts separate entries of the source, which are not always exact repeats. Equal values may be shown once. Inconclusive results are not listed. The source made the active and inactive calls. Unless noted, the rule behind the calls is not given here.

Experiments:
[1] = signal quenchers or enhancers, Cy5 substrate/SSB – biochemical, NIH Clinical Collection, E. coli SSB, artefact control for HCV NS3 helicase inhibitor project (AID 743268); conditions: Cy5-oligo bound E. coli SSB, fluorescence interference
[2] = tested on: Hepatitis C virus NS3 helicase; experiment: blockers of NS3h binding to DNA – biochemical, fluorescence polarization, NIH Clinical Collection, primary screen (AID 743270); conditions: NS3 helicase binding to Cy5-dT15 DNA, stronger effect = higher value, concentration not given here
[3] = molecular target: Single-stranded DNA-binding protein (Escherichia coli (strain K12)) (UniProt P0AGE0); experiment: SSB-ssDNA binding inhibitors – biochemical, fluorescence polarization, NIH Clinical Collection, counter-screen for HCV NS3 helicase inhibitor project (AID 743271; in the data active = inhibition above about 28%); conditions: E. coli SSB-DNA binding, stronger effect = higher value, concentration not given here
[4] = compounds distorting NS3 helicase fluorescence signal – biochemical, NIH Clinical Collection, artefact control for HCV NS3 helicase inhibitor project (AID 743272); conditions: fluorescence interference counterscreen, HCV NS3 helicase assay; stronger effect = lower value;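 note: HCV NS3 helicase with a Cy5 labelled single stranded DNA probe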
[5] = tested on: Neuropilin-2 / VEGF-C interaction (human); experiment: small molecules blocking Neuropilin-2/VEGF-C interaction – biochemical, microplate binding format, z-score (AID 743281); conditions: microplate NRP2/VEGF-C binding assay; stronger effect = lower value
[6] = tested on: Aerobactin synthetase IucA (Klebsiella pneumoniae); experiment: inhibition of K. pneumoniae IucA enzyme – biochemical, Tocris library, absorbance (AID 1345561); conditions: purified IucA enzyme assay, absorbance (OD) read-out; stronger effect = lower value;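 tested at 8 µM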;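 note: 100% = enzyme without compound and 0% = no enzyme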
[7] = viability loss in pontine glioma line – cell-based, SU-DIPG-XVII, MIPE5.0, CellTiter-Glo, qHTS, dose response (AID 1347060; cut-off not given, nearly all actives have AC50 up to about 26 µM;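 for AC50: cells exposed to compound for 48 hours before viability readout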); conditions: CellTiter-Glo ATP luminescence
[8] = viability loss in pontine glioma line – cell-based, SU-DIPG-XIII, MIPE4.0, CellTiter-Glo, qHTS, dose response (AID 1347061; cut-off not given, nearly all actives have AC50 up to about 37 µM;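 note: cells exposed to compound for 48 hours before readout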); conditions: CellTiter-Glo ATP luminescence
[9] = viability loss in pontine glioma line – cell-based, JHH-DIPG-1, MIPE4.0, CellTiter-Glo, qHTS, dose response (AID 1347062; cut-off not given, nearly all actives have AC50 up to about 27 µM;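 for AC50: cells exposed to compound for two days before readout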); conditions: JHH-DIPG-1 viability, CellTiter-Glo ATP luminescence
[10] = viability loss in pontine glioma line – cell-based, SU-DIPG-IV, MIPE4.0, CellTiter-Glo, qHTS, dose response (AID 1347063; cut-off not given, nearly all actives have AC50 up to about 30 µM;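 note: compound exposure lasted 48 hours before the viability readout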); conditions: CellTiter-Glo ATP luminescence
[11] = viability loss in pontine glioma line – cell-based, SU-DIPG-XXV, MIPE5.0, CellTiter-Glo, qHTS, dose response (AID 1347065; cut-off not given, nearly all actives have AC50 up to about 26 µM;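 note: cells exposed to compound for 48 hours before ATP readout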); conditions: CellTiter-Glo ATP luminescence
[12] = growth inhibition of DIPG cells – cell-based, MIPE4.0 library, CellTiter-Glo luminescence, qHTS (AID 1347066; cut-off not given, nearly all actives have AC50 up to about 30 µM;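 note: cells exposed to compound for 48 hours before readout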); conditions: SU-DIPG-VI viability, CellTiter-Glo ATP luminescence
[13] = JHH-DIPG-1 glioma cell viability, MIPE5.0 library, CellTiter-Glo luminescence, qHTS (AID 1347067; cut-off not given, nearly all actives have AC50 up to about 26 µM;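 note: cells exposed to compound for 48 hours before readout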); conditions: JHH-DIPG-1 glioma viability, CellTiter-Glo ATP luminescence
[14] = growth inhibition of DIPG cells – cell-based, MIPE5.0 library, qHTS (AID 1347068; cut-off not given, nearly all actives have IC50 up to about 30 µM;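 for IC50: cells exposed to compound for 48 hours before viability readout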); conditions: SU-DIPG-XXV viability
[15] = viability loss in pontine glioma line – cell-based, SU-DIPG-XIII, MIPE5.0, CellTiter-Glo, qHTS, dose response (AID 1347064; cut-off not given, nearly all actives have AC50 up to about 23 µM;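 for AC50: cells exposed to compound for 48 hours before the viability read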); conditions: CellTiter-Glo ATP luminescence
[16] = compounds altering circadian rhythm period length – cell-based, LOPAC library, luminescence reporter (AID 2774); conditions: circadian reporter cells, at 7 µM, actives lie on both sides;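 note: values are relative to mean of DMSO wells on each plate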
[17] = tested on: Hepatitis C virus NS3 helicase; experiment: blockers of NS3h binding to ssDNA – biochemical, fluorescence polarization, LOPAC1280 library, primary screen (AID 687035; in the data active = inhibition above about 37%); conditions: Purified HCV NS3 helicase, Cy5-dT15 ssDNA binding fluorescence polarization; stronger effect = higher value; concentration not given here
[18] = compounds altering Cy5-DNA-NS3h complex signal – biochemical, LOPAC1280, artefact control for HCV NS3 helicase inhibitor project (AID 687037); conditions: Cy5-DNA-NS3h complex fluorescence interference counterscreen
[19] = blockers of cellular phospholipid synthesis – cell-based, LOPAC library, screen 4, primary screen (AID 1347384); conditions: animal cells, phospholipid biosynthesis inhibition screen; at 10 µM
[20] = selective SMN2 exon splicing luciferase activators – cell-based, SMN2/SMN1 luciferase reporters (AID 1598); conditions: SMN2 vs SMN1 luciferase splicing reporter cells, at 10 µM; SMN1 luciferase ratio: measured here: SMN1 luciferase reporter average; SMN2 luciferase ratio: measured here: SMN2 luciferase reporter average, stronger effect = higher value; SMN2/SMN1 luciferase ratio: stronger effect = higher value

COc1cc2c(cc1OC)[C@@]13CCN4CC5=CCO[C@H]6CC(=O)N2[C@H]1[C@H]6[C@H]5C[C@H]43
inactive: fluorescence ratio [1] 0.94 | inhibition [2] -2.84% | inhibition [3] 2.76% | fluorescence ratio [4] 0.89 | z-score [5] -0.249

C=CCN1CC[C@]23c4c5ccc(O)c4O[C@H]2C(=O)CC[C@@]3(O)[C@H]1C5
inactive: inhibition [2] -4.09% | inhibition [3] -4.29% | fluorescence ratio [4] 1.04 | remaining activity [6] 101%
active: fluorescence ratio [1] 0.104

CC(C)CC(N(C)C)C1(c2ccc(Cl)cc2)CCC1 (stereo not drawn)
active: AC50 [8] 23500 nM
inactive: fluorescence ratio [1] 1.01 and 0.96 | inhibition [2] -0.22% and -8.08% | inhibition [3] -1.97% and 1.97% | fluorescence ratio [4] 1.01 and 0.95 | outcome [5] | z-score [5] -0.0182 | outcome [7] | outcome [9] | outcome [10] | outcome [11] | outcome [12] | outcome [13] | outcome [14]

COc1cc([C@@H]2c3cc4c(cc3[C@@H](O)C3COC(=O)C32)OCO4)cc(OC)c1O (stereo partly drawn)
active: AC50 [7] 263 nM | AC50 [15] 525 nM | AC50 [11] 417 nM | IC50 [14] 332 nM

NCCc1c[nH]c2ccccc12
inactive: period change [16] 0.085 h | inhibition [17] 0% | fluorescence ratio (interference) [18] 1 | outcome [19]

CC1=C(O)C(=O)C=C2C1=CC=C1[C@@]2(C)CC[C@@]2(C)[C@@H]3C[C@](C)(C(=O)O)CC[C@]3(C)CC[C@]12C
active: AC50 [7] 2090 nM | AC50 [8] 3320 nM | AC50 [9] 2640 nM | AC50 [10] 1320 nM | AC50 [15] 2350 nM | AC50 [11] 1660 nM | AC50 [12] 1180 nM | AC50 [13] 934 nM | IC50 [14] 11800 nM

OC1CCCCC1N1CCC(c2ccccc2)CC1 (stereo not drawn)
inactive: period change [16] 0.065 h | inhibition [17] -4% | fluorescence ratio (interference) [18] 1 | outcome [19]

CN1C2CCC1CC(OC(c1ccccc1)c1ccccc1N)C2 (stereo not drawn)
inactive: period change [16] 0.055 h | inhibition [17] -3% | fluorescence ratio (interference) [18] 1 | outcome [19]

O=C(O)CC[N+](=O)[O-]
inactive: period change [16] -0.005 h | inhibition [17] -3% | fluorescence ratio (interference) [18] 1 | outcome [19]

COc1cc(OC)c(OC)cc1C=O
inactive: outcome [8] | outcome [9] | outcome [10] | outcome [12]

COC1=C[C@@H]2[C@@H]3Cc4ccc(OC)c(O)c4[C@]2(CCN3C)CC1=O
inactive: outcome [15] | outcome [11] | outcome [12] | outcome [13] | outcome [14]
active: AC50 [8] 3320 nM | AC50 [10] 935 nM

NC(N)=NOCC[C@H](N)C(=O)O
inactive: period change [16] -0.04 h | inhibition [17] 2% | fluorescence ratio (interference) [18] 1 | outcome [19]

CC[C@@H]1C(=O)OC[C@@H]1Cc1cncn1C
inactive: period change [16] -0.045 hour and -0.055 hour | inhibition [17] -2% and 1% | fluorescence ratio (interference) [18] 1

O=C1C=C2C(=CCOC2O)O1 (stereo not drawn)
active: SMN2/SMN1 luciferase ratio [20] 2.76
0.26: SMN1 luciferase ratio [20]
0.46: SMN2 luciferase ratio [20]

O=c1cccc2n1CC1CNC[C@H]2C1
active: AC50 [9] 2640 nM
inactive: remaining activity [6] 96.4% | outcome [7] | outcome [13] | outcome [14]

O=[N+]([O-])c1cc(O)c(O)c([N+](=O)[O-])c1
inactive: period change [16] 0.035 h | inhibition [17] 1% | fluorescence ratio (interference) [18] 1 | remaining activity [6] 95.2% | outcome [19]

NC(=NCCC[C@H](N)C(=O)O)N[N+](=O)[O-]
inactive: period change [16] 0.04 h | inhibition [17] -2% | fluorescence ratio (interference) [18] 1 | outcome [19]

O=C1CCCN1CC#CCN1CCCC1
inactive: period change [16] 0.015 h | inhibition [17] -4% | fluorescence ratio (interference) [18] 0.9 | remaining activity [6] 92.7% | outcome [19]
